High-throughput results deposited in PubChem by The Scripps Research Institute Molecular Screening Center.
M1 PAM: human M1 muscarinic receptor positive allosteric modulators, primary screen, CHO-K1 cells, Fluo-8 calcium fluorescence, 1536-well; Muscarinic acetylcholine receptor M1 (Homo sapiens), P11229; CHO-K1 hM1, ACh EC20; 0% = ACh EC20, 100% = maximal ACh; actives 0.088% (n = 360,000); activation, % at 3 µM; in the data active = activation above about 19%, passing the limit was not always enough
Target sequence (P11229 whole entry, looked up): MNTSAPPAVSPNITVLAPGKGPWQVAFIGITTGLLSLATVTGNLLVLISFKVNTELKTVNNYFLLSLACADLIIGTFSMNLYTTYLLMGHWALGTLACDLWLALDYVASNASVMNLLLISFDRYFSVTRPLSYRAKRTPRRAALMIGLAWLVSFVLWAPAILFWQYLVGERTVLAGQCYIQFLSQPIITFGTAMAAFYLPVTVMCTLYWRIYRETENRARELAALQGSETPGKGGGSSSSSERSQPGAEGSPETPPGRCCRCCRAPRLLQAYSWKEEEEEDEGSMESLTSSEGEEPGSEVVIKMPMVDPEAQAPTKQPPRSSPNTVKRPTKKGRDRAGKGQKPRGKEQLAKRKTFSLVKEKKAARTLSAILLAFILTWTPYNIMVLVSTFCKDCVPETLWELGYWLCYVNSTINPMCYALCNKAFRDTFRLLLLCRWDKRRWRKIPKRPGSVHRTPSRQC
CHRM1 agonist: human M1 muscarinic receptor agonists, primary screen, Fluo-8 calcium fluorescence, CHO-K1 cells, HTS | Muscarinic acetylcholine receptor M1 (Homo sapiens), P11229 | CHO-K1 hM1, agonist mode; 0% DMSO, 100% acetylcholine EC100 | activation, % at 3 µM | actives 0.33% (n = 360,000);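 active = activation above the run's mean compound activation plus 3 SD, cut at about 16% in these data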;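 also: peak over basal fluorescence ratio within a 140 s kinetic read after compound addition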
M1 PAM parental: nonselective calcium activators in parental CHO-K1 cells, primary screen, counter-screen for M1 PAM project, cell-based, Fluo-8 calcium fluorescence, full deck, 1536-well | ATP EC20; 0% at ATP EC20, 100% at ATP max | activation, % at 3 µM | actives 0.02% (n = 360,000) | AID 602247, 2012;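 active = activation above the run cutoff, the mean activation of all test compounds plus 3 SD, cut at about 40% in these data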;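 also: peak over basal fluorescence ratio in a 140 s read after ATP addition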
M1 antag: human M1 muscarinic receptor antagonists, primary screen, CHO-K1 cells, Fluo-8 calcium fluorescence, 1536-well | Muscarinic acetylcholine receptor M1 (Homo sapiens), P11229 | CHO-K1 hM1, ACh EC80 antagonist | inhibition, % at 3 µM | actives 1.3% (n = 360,000);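 active = percent inhibition above its own plate's cutoff, namely the mean of that plate's compound wells plus 3 SD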;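 also: peak over basal fluorescence ratio during 140 s after agonist addition; 0% = ACh EC80 plus DMSO and 100% = DMSO alone without agonist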
CHO-K1 Ca antag: counter-screen for M1 antagonists: effect in parental CHO-K1 cells | ATP-induced calcium, Fluo-8 fluorescence | inhibition, % at 3 µM | actives 0.6% (n = 360,000);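 active = inhibition above a per-plate cutoff, the plate's mean sample inhibition plus 3 SD, cut at about 24% in these data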;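 also: 0% = DMSO plus EC80 ATP and 100% = DMSO alone without ATP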
CHO-K1 Ca ag: counter-screen for M1 agonists: effect in parental CHO-K1 cells; Fluo-8 calcium fluorescence; scaled to maximal ATP response, vehicle zero; activation, % at 3 µM; actives 0.48% (n = 360,000); AID 602248, 2012; in the data active = activation above about 15%;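 also: untransfected CHO-K1 host cells lacking M1 receptor as counterscreen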
An asterisk follows results filed as active; nt = no result shown. Compounds with a hit are over-represented: about 2.3% of the library has one in this group of screens.

SMILES	M1 PAM	CHRM1 agonist	M1 PAM parental	M1 antag	CHO-K1 Ca antag	CHO-K1 Ca ag
COc1ccc(CCNC(=O)c2ccc(CN3CCC(Cc4ccccc4)CC3)cc2)cc1OC	-26	-7	6	48*	1	1
COc1ccc(-c2nc3ccc(C)cn3c2Cc2ccsc2)cc1OC	3	-5	15	-22	-16	1
COCCNCC(=O)N1c2ccccc2Sc2ccccc21	-29	-9	-8	90*	0	0
CCOC(=O)c1sc(NC(=O)CSc2nc(C)cc(C)n2)c(C#N)c1C	5	-2	9	-7	-3	0
O=C(CCN1CCCCC1)c1cccc(Cl)c1	3	-1	-20	-10	3	0
CN1CC(=O)N2C(c3ccc(Cl)cc3)c3[nH]c4ccccc4c3C[C@H]2C1=O (stereo partly specified)	0	-3	19	0	9	24*
CC(=O)c1ccc(N2CCN(C(=S)Nc3ccc(Oc4ccccc4)cc3)CC2)cc1	-7	-2	-14	35*	21	12
O=C(CNCCO)N1N=C(c2cccs2)CC1c1cccs1 (stereo unspecified)	7	-16	8	-9	-16	0
Cn1c(CN2CCCC(C(=O)c3ccc4c(c3)OCO4)C2)nc2ccccc21 (stereo unspecified)	-7	-12	9	-6	-2	1
COc1ccc(NC(=O)C(=O)NCC2CCCN2S(=O)(=O)c2cc(C)ccc2C)cc1 (stereo unspecified)	3	-5	12	-13	52*	0
CCN(C[C@H]1N[C@@](Cc2ccccc2)(C(=O)OC)[C@H]2C(=O)N(C)C(=O)[C@@H]12)C(=O)C1CCCCC1	9	1	-9	-10	26*	0
COc1cccc(C(C)(O)c2nc(-c3cnn(C)c3)cs2)c1 (stereo unspecified)	3	-2	8	-5	5	2
O=C(c1ccc2c(c1)OCO2)C1CCCN(Cc2cc(F)ccc2-n2cccn2)C1 (stereo unspecified)	7	-8	10	-9	-13	0
COc1ccc(S(=O)(=O)/N=C2/NC(=O)/C(=C\c3cc(OC)c(OC)cc3[N+](=O)[O-])S2)cc1	13	0	18	-19	-7	1
CC(=O)c1cccc(OCc2cc(C(=O)N(C)Cc3cnccn3)no2)c1	2	-3	28	4	-17	2
OCCCc1n[nH]c(=S)n1-c1ccccc1	12	-5	27	-8	-13	1
CCCCNC(=O)C1(C)CCN1C(=O)c1ccc(F)cc1Cl (stereo unspecified)	7	-4	20	-12	-9	1
CN(C)CCCN1c2ccccc2CCc2ccccc21	-25	-6	7	87*	5	1
COc1ccc(CCNC(=O)c2cc3ccc(Cl)cc3nc2N)cc1	nt	nt	-8	nt	33*	12
CCOCCn1c(CN2CCN(C)CC2)nc2c1c(=O)n(C)c(=O)n2C	29*	-1	18	-31	-6	0
N#CC1=C(N2CCCCC2)c2cc3c(n2C1=O)CCCC3	-20	-4	14	35*	3	2
Cc1ccccc1-c1cc2nc(NCc3ccc4occc4c3)n(C)c(=O)c2s1	-3	-2	15	2	-8	0
CCCCN(CC)CCCNC(=O)C1CCN(c2ncnc3c2sc2cccc(F)c23)CC1	-18	-5	-8	42*	-1	0
CN(C(=O)C(Cl)Cl)C1CC2C=CC1C2 (stereo unspecified)	12	-4	21	-13	-8	16*
COc1ccc(C2(C)NC(=O)N(CC(=O)Nc3cccnc3Cl)C2=O)cc1 (stereo unspecified)	8	10	-3	-7	0	6
SMILES	M1 PAM	CHRM1 agonist	M1 PAM parental	M1 antag	CHO-K1 Ca antag	CHO-K1 Ca ag
O=c1oc2ccc3ccccc3c2cc1-c1nnc(-c2ccccc2)o1	-3	-5	-3	2	3	0
O=C(CNC(=O)c1ccccc1)OC1CCCCC1	11	-5	16	-11	-8	0
CNc1cccc(-c2cc(OC)ccc2OC)n1	-22	-8	9	42*	4	4
CC1=C(C(=O)N(C)C)CC(CC(=O)NCCCCc2ccccc2)C(=O)N1Cc1ccc(F)cc1 (stereo unspecified)	-15	35*	-3	8	20	0
CCCc1nc2ccc(Cl)cn2c1Cc1ccsc1	2	-10	11	-2	11	2
COCOCCn1cc(CN2CCS(=O)(=O)N(Cc3ccc(-c4ccc(Cl)c(Cl)c4)cc3)C(C)C2=O)nn1 (stereo unspecified)	-9	1	7	13	2	9
CCN(CC)c1ccc2cc(-c3nnc(-c4ccccc4)o3)c(=O)oc2c1	-20	108*	4	15*	23	28*
O=C(C1CC(c2ccc(F)cc2)=NO1)N1CCN(c2ccccc2)CC1 (stereo unspecified)	-9	-3	-7	47*	12	0
CC(O)(C#CCN1CCCCC1)c1ccccc1 (stereo unspecified)	-19	-8	-1	30	-2	0
N#CC1=C(N)Oc2nc(-c3ccccc3)[nH]c2C1c1cccnc1 (stereo unspecified)	0	-4	-7	-4	32*	0
CCOC(=O)c1[nH]c(C)c(/C(O)=C2\C(=O)C(=O)N(CCCN3CCOCC3)C2c2cccnc2)c1C (stereo unspecified)	8	-5	11	0	0	19*
CCOC(=O)C1=C[C@@H](C(C)(C)C)N(S(=O)(=O)c2ccccc2C)[C@H]1c1ccc(Cl)cc1	4	-1	9	-5	6	1
CC(=O)Nc1ccc2cnn(C(C)=O)c2c1	5	-1	16	-14	-2	0
CCCCCCN1C[C@@H](O)[C@H](n2cc(COC(=O)c3ccccc3)nn2)C[C@@H]1c1ccc(C)cc1	-5	-2	-7	10	1	0
COc1cc(/C=N/NC(=O)C2COc3ccccc3O2)ccc1O (stereo unspecified)	-8	-2	-7	8	15	2
COc1cccc(-c2nn(C)c3sc(C(=O)N4CCOCC4)cc23)c1	1	-1	-7	3	10	1
COc1ccc(C2CCCCC2SCC(=O)O)cc1OC (stereo unspecified)	8	0	20	-17	-15	0
CCOC(=O)CCC1(C(=O)OC)C(=O)CCCCCC=C1C(=O)OC (stereo unspecified)	12	9	-8	-3	21	0
Cc1ccc(S(=O)(=O)NC(C(=O)Oc2ccc3c(C)c(Cl)c(=O)oc3c2)c2ccccc2)cc1 (stereo unspecified)	-3	-6	0	9	0	0
COCCNC(=S)N(CCO)Cc1cc2cc3c(cc2[nH]c1=O)OCO3	2	-5	11	3	-5	1
